This is an account of results in the supplement of paper PMC6555819.

The test deals with VDR:RXRa (NR concentration 270 nM, RXRa partner concentration 90 nM). Description: PBM binding z-score (relative to random genomic background probes); higher = stronger binding; sequences stand for … in GC…GCGATTGACAGCGTAGAATGAAGG
The procedure:
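Protein-binding microarray (Agilent 4x180K custom design, double-stranded 60-nt probes: 5' GC cap, 34-nt variable region, 24-nt constant primer region; full probe sequence given). Purified or IVT nuclear receptor:RXRα heterodimers (3:1 NR:RXRα, mostly 270:90 nM) or homodimers were incubated for 1 h in PBS with 2% milk and no ligand, then detected with Alexa488 antibodies. Fluorescence from o1-orientation probes (~5 replicates averaged) was converted to z-scores against 500 random hg19 background probes. Variable regions are seed direct-repeat (DR0–DR5) sites, all their single-nucleotide variants and half-site ablations.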
With CGAACTAGGTCATCCAGGACAGTGAATACATTGA, the PBM binding z-score came to 4.73.

The sequence CCGTACGGGTCACTGACAGGTTATAGCATTTGGA had a PBM binding z-score of 3.72. The result for ATCGAAACGTCGAAGGTGAGTATACCCACCCGAA reads -0.229; that for CATACAGGGGCAGCTAGGCCAGAGTAGGGACGGC, -0.446. With ATACCAAGGTGATCGTGAGGTCGTTGAAACTAAC the figure was 3.53; with ATATGTAGGTTATCGCGTCATTCAGTTTGCGCAT, 0.798. Sequence TCTATTAGTTGATTAGCGCAACCGAAACAGCGGA registered a PBM binding z-score of 0.694. CGTCAAAGTTCAAGGTATCGTAACAGAAAGCAGC gave a PBM binding z-score of 3.74. The result for CCACGGAGGACAGAAGGTCAGAGCTGTCCGCTTT reads 0.979; that for ATCTCTAGGTAACAAGTCCAGTGAAAGAGAGGAC, 0.103; that for GCTTACGGGTCAAAGGTTATAGCTTGAATAGAAT, 5.25. On to CCTTACGGGTCACAAGGTTATAGCACGACGAGCG, for which the PBM binding z-score was 4.37. The result for CATACAGGGTCAGCTAGCCCAGAGTAGGGACGGC reads 2.52; that for TATACAGGGTCAAAGGCCAGAGCACGAATGTCGA, 4.37. With CGTCCAAGGGCAAAGGTCAGTGAAGAGATGACGG the figure was 3.89. In the case of TCATATAGGTAAAAGGTGGAAGTCGGTGTGGTAA, the PBM binding z-score amounted to 1.11.

The sequence CCTTACGGGCCACTCCAGGTTATAGCATCGGAGT registered a PBM binding z-score of -0.25. As to GCATACAGGTGAAACGCAGGTAACTCAGGGTGGC, the PBM binding z-score is -0.304.

In turn, TCATATAGGTAAACAGGTGAAAGTGCGTAAGTTA yielded a PBM binding z-score of 1.29.

On to AGAATGAGGTTAATAAGATCAGGGAATTGCGGTC, for which the PBM binding z-score was determined as 2.02. TCTGGTAGATCAACAGGAGGTTAAGAAAGATCGA: the PBM binding z-score turned out to be 0.61. GCTTGTAGATCAGGGTTAAGAAAGACTAAGCTAA: the PBM binding z-score is 0.179. The sequence TCTCGTTGGTCAAAGGTCACACACTCGAAATGCG showed a PBM binding z-score of 5.25. Sequence CCTACTGGGCCACGAAAGGTCATTTATTCAGTGA displayed a PBM binding z-score of 4.27. ACTATAAGTTGAGACGAGGGCAACCGATAGGTTG: the PBM binding z-score came out at 1.75. Consider ATCTCTAGGTAACAAGTTCAGTGCAAGAGAGGAC, for which the PBM binding z-score was found to be 1.79. CCTTACGGGTCACTGACAGGTTAGAGCATTTGGA gave a PBM binding z-score of 3.33. With ATCTTTAGGTAAAGTTCAGTGAAAGATCGATAGA the figure was 1.7; with TAGCCTAGGTCATGGGCCCGTATACCACGCGAAC, 2.07. GCTAGTTGGTCAGTGAAAGGTCACACACCGGTCG returned a PBM binding z-score of 4.14. With TCTATTAGTTAAAGGGCAACCGACGAGTCCGTTT the figure was 1.46; with ATATGTAGGTTATCGGGTCATTCAATTTGCGCAT, 3.87. With CCGACAGGGGCAAAGGTTACCATACTCAGTACGA the figure was 2.6. For the sequence ATCGAAAGGTCGCGGTGAGTATAGAGAAAGGGAA, the PBM binding z-score was 3.74.

Consider CCTAGCAGGCCAATCTGGGTCGCTCAAGGCTTGA, for which the PBM binding z-score turned out to be 0.301. In turn, CCTTGCGGGTCAAGGTTATAGCACGGGTGGTACG registered a PBM binding z-score of 2.95. Sequence AGAATGAGGTTGTTAAGATCAGGGAATTGCGGTC showed a PBM binding z-score of 0.496. With CCGACTGGGGCATAATGTTACCATAAGCCAGCCC the figure was -0.48.

Regarding GCTCGGAGGACAAGGACAGAGCTTTGTCCGTAGA, the PBM binding z-score is -0.798.

CATACAGGGTCAGCTAGGCTAGAGTAGGGACGGC had a PBM binding z-score of 3.
